The text below walks through data of PubChem BioAssay (NCI).

Some test systems named below: HCT-15 colon; HT29 colon; SNB-75 CNS; SNB-19 CNS; U251 CNS; PC-3 prostate; SK-MEL-5 melanoma; UACC-62 melanoma; LOX IMVI melanoma; SK-MEL-28 melanoma.
Common to all, as to experiment: NCI-60 one-dose screen, 48 h (100 = growth as untreated, 0 = no growth, -100 = all killed)
Common to all, as to conditions: 10 µM unless noted

This is part of a sample that, as a whole, favours compounds with a hit. Of some 83,000 tested, about 20% had one in any assay.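 For each line, cells grew in 96-well plates with the test compound present at a single concentration for 48 hours.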 Values without a mark were called inactive. The source made the active and inactive calls. Rule for the calls: active = growth percent below 10; inactive = the rest.

Turning to `CCCCOC(=O)c1c(C)[nH]c(/C=C2\N=C(c3ccc[nH]3)C=C2OC)c1C`, the growth in the experiment on HCT-15 colon is -1.74% (active); in the experiment on HT29 colon it was 1.64% (active); in the experiment with SNB-75 CNS, -20% (active); with SNB-19 CNS it was 26.6%; in the experiment with U251 CNS it was 1.25% (active); in the experiment with PC-3 prostate it was 13.9%. The growth was -98% (active) in the experiment on SK-MEL-5 melanoma, -28% (active) in the experiment on UACC-62 melanoma, -65.8% (active) with LOX IMVI melanoma and -14% (active) with SK-MEL-28 melanoma.

As to `O=S(=O)(/N=c1/n(-c2ccccc2)nc2n1CCN2C1=NCCN1)c1ccc(-c2ccccc2)cc1`, the growth with HCT-15 colon was 99.4%; with HT29 colon, 100%; in the experiment on SNB-75 CNS, 85%; with SNB-19 CNS, 97.1%; with U251 CNS, 92.7%; with PC-3 prostate, 93.8%. Further, the growth was 90.6% in the experiment with SK-MEL-5 melanoma, 109% in the experiment with UACC-62 melanoma, 93% in the experiment on LOX IMVI melanoma and 105% in the experiment with SK-MEL-28 melanoma.

Regarding `CCCSc1nc(N)nc2nc[nH]c12`, the growth was 104% in the experiment on HCT-15 colon; 112% in the experiment on HT29 colon; 108% with SNB-75 CNS; 102% with SNB-19 CNS; 107% in the experiment with U251 CNS; 99.4% in the experiment on PC-3 prostate. In addition, the growth in the experiment on SK-MEL-5 melanoma is 101%; with UACC-62 melanoma, 87.6%; in the experiment with LOX IMVI melanoma it was 99.3%; in the experiment on SK-MEL-28 melanoma, 126%.

Consider `COc1cc2c(cc1OCCCN1CCN(CCCOc3cc4c(cc3OC)C(=O)N3C[C@H](F)C[C@H]3C=N4)CC1)N=C[C@@H]1C[C@@H](F)CN1C2=O`, for which the growth in the experiment with HCT-15 colon is 56.6%; with HT29 colon it was 0.625% (active); in the experiment with SNB-75 CNS, -72.3% (active); with SNB-19 CNS, 18.1%; in the experiment on U251 CNS, 8.39% (active); in the experiment on PC-3 prostate, 12.7%. Besides, the growth with SK-MEL-5 melanoma was -44.7% (active); with UACC-62 melanoma it was -59.7% (active); in the experiment with LOX IMVI melanoma, 5.06% (active); in the experiment with SK-MEL-28 melanoma it was -50.8% (active).

`CC(=O)n1cc(C=O)c2ccccc21`: the growth with HCT-15 colon is 106%; with HT29 colon, 97.7%; in the experiment with SNB-75 CNS, 81.7%; in the experiment on SNB-19 CNS, 100%; in the experiment on U251 CNS, 86.3%; with PC-3 prostate it was 93.5%. For the same molecule, the growth with SK-MEL-5 melanoma is 97.2%; in the experiment on UACC-62 melanoma, 94.2%; in the experiment with LOX IMVI melanoma it was 93.8%; in the experiment on SK-MEL-28 melanoma, 105%.

On to `CNC(=O)c1cc(Oc2ccc3nc(NC(=O)c4ccc5ncccc5c4)sc3c2)ccn1`, for which the growth in the experiment with HCT-15 colon was 91.1%; with HT29 colon, 69.9%; in the experiment on SNB-75 CNS, 86.5%; with SNB-19 CNS, 95.1%; in the experiment with U251 CNS it was 93.6%; in the experiment on PC-3 prostate it was 93.2%. The growth in the experiment on SK-MEL-5 melanoma was 86.4%; in the experiment on UACC-62 melanoma, 94.9%; in the experiment with LOX IMVI melanoma, 99.6%; in the experiment with SK-MEL-28 melanoma it was 101%.

Regarding `O=C(NNc1ccc(-c2ccccc2)nn1)c1ccc(F)cc1`, the growth in the experiment with HCT-15 colon is 89%; in the experiment with HT29 colon, 96.1%; in the experiment with SNB-75 CNS, 79.9%; with SNB-19 CNS, 86.5%; in the experiment on U251 CNS, 95.2%; in the experiment with PC-3 prostate it was 105%. Moreover, the growth with SK-MEL-5 melanoma was 95.3%; in the experiment on UACC-62 melanoma it was 95.3%; in the experiment with LOX IMVI melanoma it was 98.9%; in the experiment on SK-MEL-28 melanoma, 110%.

For the molecule `O=C(O)c1ccccc1C(F)(F)F`, the growth in the experiment with HCT-15 colon is 104%; in the experiment with HT29 colon it was 107%; in the experiment with SNB-75 CNS, 77.1%; in the experiment with SNB-19 CNS it was 99.1%; in the experiment on U251 CNS it was 96.5%; in the experiment with PC-3 prostate, 99.7%. For the same molecule, the growth with SK-MEL-5 melanoma was 105%; in the experiment on UACC-62 melanoma, 95%; with LOX IMVI melanoma, 81.2%; in the experiment on SK-MEL-28 melanoma, 121%.

On to `CC(C)OC(=O)Nc1cc(F)ccc1F`, for which the growth is 105% with HCT-15 colon; 98.3% in the experiment on HT29 colon; 95.3% in the experiment on SNB-75 CNS; 96.2% in the experiment with SNB-19 CNS; 100% with U251 CNS; 99.7% in the experiment on PC-3 prostate. In addition, the growth in the experiment with SK-MEL-5 melanoma was 101%; in the experiment with UACC-62 melanoma, 94.1%; in the experiment with LOX IMVI melanoma it was 106%; with SK-MEL-28 melanoma, 102%.

Turning to `COc1ccccc1S(=O)Nc1ccccc1` (stereo not given), the growth with HCT-15 colon was 102%; with HT29 colon, 91.4%; in the experiment with SNB-75 CNS, 87.4%; in the experiment on SNB-19 CNS, 99.5%; with U251 CNS, 91%; in the experiment on PC-3 prostate it was 87.2%. Besides, the growth in the experiment on SK-MEL-5 melanoma was 96.8%; in the experiment with UACC-62 melanoma, 94.1%; in the experiment on LOX IMVI melanoma it was 99.4%; in the experiment on SK-MEL-28 melanoma, 114%.

For the molecule `Brc1ccc2c(c1)CN(C1CCCCC1)CO2`, the growth was 104% in the experiment with HCT-15 colon; 103% in the experiment on HT29 colon; 82.2% with SNB-75 CNS; 103% with SNB-19 CNS; 108% in the experiment with U251 CNS; 91.6% with PC-3 prostate. The growth in the experiment on SK-MEL-5 melanoma is 104%; in the experiment on UACC-62 melanoma it was 105%; in the experiment on LOX IMVI melanoma it was 95.1%; in the experiment on SK-MEL-28 melanoma it was 118%.

Take `Cc1ccc(NCCN2CCCCC2)c2c(=O)c3ccccc3sc12`: the growth was 13.9% with HCT-15 colon; 20.5% in the experiment on HT29 colon; 38.7% in the experiment on SNB-75 CNS; 36% in the experiment on SNB-19 CNS; 21.1% in the experiment on U251 CNS; 38.2% in the experiment on PC-3 prostate. The growth was -92.2% (active) with SK-MEL-5 melanoma, -2.99% (active) with UACC-62 melanoma, -50.1% (active) in the experiment on LOX IMVI melanoma and 11% with SK-MEL-28 melanoma.
